Some test systems named below: DU-145 prostate; MALME-3M melanoma; MDA-MB-231 breast; RXF 393 renal; SF-268 CNS; SF-295 CNS; SF-539 CNS; UACC-257 melanoma; M14 melanoma.
Assay in all cases: NCI-60 one-dose screen, 48 h (100 = growth as untreated, 0 = no growth, -100 = all killed)
Details in all cases: 10 µM unless noted

The panel holds about 83,000 compounds, 20% with a hit somewhere; the sample as a whole holds those more often.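 Results are percent growth after 48 hours of single-concentration exposure. 100 means growth as in untreated cells, lower positive values show inhibition; negative values down to -100 show cell death.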 Unmarked numbers belong to inactive results. Active and inactive are the calls of the source. Rule for the calls: active = growth percent below 10; inactive = the rest.

As for `C#Cc1cccc(NC(=O)c2cccc(NC(=O)CCl)c2)c1`, the growth with DU-145 prostate was 4.82% [8.25 µM] (active); with MALME-3M melanoma it was -80.3% [8.25 µM] (active); in the experiment on MDA-MB-231 breast it was -80.5% [8.25 µM] (active); in the experiment on RXF 393 renal it was -20.9% [8.25 µM] (active); in the experiment with SF-268 CNS, 8.4% [8.25 µM] (active); with SF-295 CNS, 21.9% [8.25 µM]. In addition, the values for the growth in the experiment on SF-539 CNS, with UACC-257 melanoma and in the experiment on M14 melanoma were -97.1% [8.25 µM] (active), 28.1% [8.25 µM] and 0.864% [8.25 µM] (active), respectively.

`Cc1nc2sccn2c1-c1nc2sccn2c1/C=C1/C(=O)Nc2ccccc21`: the growth is 48% in the experiment with DU-145 prostate; 50% in the experiment with MALME-3M melanoma; 44.6% in the experiment on MDA-MB-231 breast; 32.7% in the experiment with RXF 393 renal; 60.9% with SF-268 CNS; -8.95% (active) in the experiment on SF-295 CNS. Moreover, the values for the growth with SF-539 CNS, in the experiment with UACC-257 melanoma and with M14 melanoma were 16.4%, 51.8% and 34.2%, respectively.

For `NS(=O)(=O)c1ccc(CCN2C(=O)c3cc(Cl)c(Cl)cc3C2=O)cc1`, the growth with DU-145 prostate was 104%; in the experiment with MALME-3M melanoma, 110%; in the experiment on MDA-MB-231 breast, 107%; in the experiment on RXF 393 renal, 120%; in the experiment with SF-268 CNS it was 98.1%; in the experiment on SF-295 CNS, 99.7%. In addition, the figures for the growth in the experiment on SF-539 CNS, in the experiment with UACC-257 melanoma and in the experiment on M14 melanoma were 106%, 99.7% and 106%, respectively.

With `COc1ccc(/C=C/c2nc(Nc3ccc(S(=O)(=O)Nc4cc(C)on4)cc3)c3ccccc3n2)cc1`, the growth is 77.3% with DU-145 prostate; 112% with MALME-3M melanoma; 62.1% with MDA-MB-231 breast; 113% with RXF 393 renal; 76.4% in the experiment with SF-268 CNS; 54.6% in the experiment on SF-295 CNS. Moreover, the growth is 88.7% with SF-539 CNS, 77.5% with UACC-257 melanoma and 39.9% in the experiment on M14 melanoma.

For the compound `C=C(C)[C@@H]1CC[C@]2(C(=O)N[C@@H](Cc3ccccc3)C(=O)OC)CC[C@]3(C)[C@H](CC[C@@H]4[C@@]5(C)CCC(=O)C(C)(C)[C@@H]5CC[C@]43C)[C@@H]12`, the growth was 92.7% with DU-145 prostate; 102% with MALME-3M melanoma; 102% in the experiment on MDA-MB-231 breast; 101% with RXF 393 renal; 78% in the experiment with SF-268 CNS; 78.8% in the experiment on SF-295 CNS. In addition, the figures for the growth in the experiment on SF-539 CNS, with UACC-257 melanoma and with M14 melanoma were 93.7%, 104% and 87.8%, respectively.

Take `CN1CCN(CCNc2nccc(-c3c(-c4cccc(O)c4)nc4sccn34)n2)S1(=O)=O`: the growth in the experiment with DU-145 prostate is 56.5%; in the experiment on MALME-3M melanoma it was -20% (active); in the experiment with MDA-MB-231 breast it was 24.3%; in the experiment on RXF 393 renal, 39.2%; in the experiment with SF-268 CNS, 85.6%; in the experiment on SF-295 CNS, 95.9%. Also, the growth with SF-539 CNS is 79.9%; in the experiment with UACC-257 melanoma, -10.6% (active); in the experiment on M14 melanoma, -4.02% (active).

Turning to `O=C(/C(=C/c1ccc([N+](=O)[O-])cc1)SCc1ccc(F)cc1)c1ccc(F)cc1`, the growth was 94.6% in the experiment with DU-145 prostate; 88.8% with MALME-3M melanoma; 76.1% in the experiment on MDA-MB-231 breast; 97% in the experiment with RXF 393 renal; 80.8% in the experiment with SF-268 CNS; 93.2% with SF-295 CNS. Further, the growth with SF-539 CNS was 105%; with UACC-257 melanoma it was 108%; in the experiment on M14 melanoma it was 82.8%.

As to `Oc1ccc(C2c3ccccc3Oc3ccccc32)c2cccnc12`, the growth with DU-145 prostate is 31.2%; in the experiment on MALME-3M melanoma, 10.2%; with MDA-MB-231 breast, 30.2%; in the experiment on RXF 393 renal, 5.91% (active); with SF-268 CNS, 20.2%; in the experiment on SF-295 CNS, 13%. The growth was 10.4% in the experiment with SF-539 CNS, 3.42% (active) with UACC-257 melanoma and -24.5% (active) with M14 melanoma.

For `Cc1ccc(C(=O)/C(=C\c2ccc([N+](=O)[O-])cc2)S(=O)Cc2ccc(Cl)cc2)cc1` (stereo unspecified), the growth is 23.3% in the experiment with DU-145 prostate; 34.1% with MALME-3M melanoma; 23.8% in the experiment on MDA-MB-231 breast; -69% (active) in the experiment with RXF 393 renal; 25.5% in the experiment with SF-268 CNS; 73.2% in the experiment with SF-295 CNS. Further, the growth in the experiment on SF-539 CNS was 53.5%; in the experiment with UACC-257 melanoma, 94.9%; in the experiment with M14 melanoma, 41.4%.

As to `COc1ccc(/C=C/c2nc(Nc3ccc(S(=O)(=O)NC(C)=O)cc3)c3ccccc3n2)cc1`, the growth is 69.5% with DU-145 prostate; 99.1% in the experiment on MALME-3M melanoma; 72.4% in the experiment with MDA-MB-231 breast; 103% with RXF 393 renal; 85.3% with SF-268 CNS; 81.2% in the experiment with SF-295 CNS. Moreover, the growth in the experiment with SF-539 CNS is 97.3%; with UACC-257 melanoma, 89.4%; in the experiment on M14 melanoma, 45.5%.

`CC1(C)NCCC[C@]2(C)[C@H]3CC[C@@H]4[C@H]5[C@H](C(=O)/C=C/c6ccco6)CC[C@]5(CO)CC[C@@]4(C)[C@]3(C)CC[C@@H]12`: the growth was 97.4% in the experiment with DU-145 prostate; 78.7% in the experiment with MALME-3M melanoma; 96.2% in the experiment on MDA-MB-231 breast; 89.2% in the experiment with RXF 393 renal; 95.7% with SF-268 CNS; 113% with SF-295 CNS. In addition, the values for the growth in the experiment with SF-539 CNS, with UACC-257 melanoma and in the experiment with M14 melanoma were 87.8%, 91.9% and 91.3%, respectively.

Turning to `CCNc1nc2ccc(Nc3ccnc4cc(Cl)ccc34)cc2[nH]1`, the growth in the experiment with DU-145 prostate is 97%; in the experiment with MALME-3M melanoma, 119%; in the experiment on MDA-MB-231 breast, 84.7%; in the experiment on RXF 393 renal it was 68.5%; with SF-268 CNS, 88.4%; in the experiment on SF-295 CNS it was 87.3%. The growth in the experiment on SF-539 CNS is 85.6%; in the experiment with UACC-257 melanoma, 97.9%; in the experiment with M14 melanoma it was 91.9%.

Regarding `CC/C(=C\c1ccc(OC)cc1)C(=O)c1ccc(OC)cc1`, the growth is 105% in the experiment with DU-145 prostate; 114% with MALME-3M melanoma; 96.4% in the experiment on MDA-MB-231 breast; 126% in the experiment with RXF 393 renal; 101% with SF-268 CNS; 76.5% in the experiment with SF-295 CNS. Moreover, the growth was 96.5% in the experiment on SF-539 CNS, 101% with UACC-257 melanoma and 102% with M14 melanoma.

`CC(c1ccccc1)C(C(=O)c1ccccc1)c1ccccc1` (stereo unspecified): the growth was 105% in the experiment on DU-145 prostate; 109% in the experiment on MALME-3M melanoma; 71.6% with MDA-MB-231 breast; 90.6% with RXF 393 renal; 94.2% in the experiment with SF-268 CNS; 91.8% in the experiment on SF-295 CNS. The growth was 98.1% in the experiment on SF-539 CNS, 105% in the experiment with UACC-257 melanoma and 89.7% in the experiment on M14 melanoma.

The values above are taken from PubChem BioAssay (NCI).
